Compound activity: PubChem, National Center for Advancing Translational Sciences (NCATS)
In the library only some 2.4% were active in any assay of this set; here they are far more common.
D2 antag: antagonizes the human D2 dopamine receptor; inhibition, % at 10 µM; 340,000 compounds, 2% hits; AID 485344; HEK293 TREx D2 cells, calcium flux, dopamine EC80; in the data active = inhibition above about 30%; inactive = below that, where a call was filed; also: 0% is about no effect
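Read-out: kinetic calcium fluorescence (1 cycle/s) in inducible HEK293 T-REx D2 cells after an EC80 dopamine addition that followed 180 s compound preincubation. Loss of the dopamine response indicates antagonism.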
D2 ag-1: agonists of human D2 dopamine receptor | P14416 | HEK293 T-REx D2 cells, calcium flux agonist mode | activation, % at 2 µM | 340,000 compounds, 0.53% hits;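 active = activation over 3 SD above normal in the single-dose calcium agonist read, cut at about 30% in these data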; also: 0% is about no effect
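HEK293 Trex D2 cells, tetracycline-induced, o/n 30 C 5% CO2; no-wash Ca dye, RT 30–90 min; 10-cycle baseline, 23 nl cpd added, kinetic Ca read 180 s; agonist hits = positive Ca response.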
D2 PAM-1: positively modulates the human D2 dopamine receptor allosterically | P14416 | HEK293 T-REx D2, calcium flux, EC20 dopamine potentiation | potentiation, % at 10 µM | 340,000 compounds, 0.34% hits;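 active = potentiation over 3 SD above the plate norm, cut at about 30% in these data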; also: 0% is about no effect
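Calcium flux readout, no-wash dye, 1 read/s. Inducible HEK293 Trex D2 line, overnight 30 C. Compound alone 180 s (agonist flags), then EC20 dopamine, another 180 s to score potentiation.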
D2 ag-2: activates the human D2 dopamine receptor. P14416. DiscoveRx PathHunter D2 beta-arrestin, luminescence, 90 min; 100% = 57 uM dopamine signal. activation, % (test concentration not listed). 360,000 compounds, 0.084% hits. AID 624465; in the data active = activation above about 40%; inconclusive = between about 15% and that limit
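Agonist mode: compounds alone added to overnight-plated D2 PathHunter cells for 90 min at 37 C, with 57 uM final dopamine (EC100) defining full response. Beta-arrestin recruitment detected by chemiluminescent reagent, read after 1 h at ambient temperature.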
D2 PAM-2: human D2 receptor positive allosteric modulation; 360,000 compounds, 0.23% hits; DiscoveRx D2 beta-arrestin cells, luminescence, 90 min; 100% = 57 uM dopamine signal; AID 624464; potentiation, % (no concentration beside the values); P14416; in the data active = potentiation above about 50%; inconclusive = mostly about 30% to 49%
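PathHunter beta-arrestin assay in DiscoveRx D2 cells. Compounds were added with an EC20 of dopamine (50 nM final) for 90 min at 37 deg C. Luminescence was read 1 h after detection reagent, with 57 uM dopamine as the EC100 control.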
D3 ag: D3 receptor agonism confirmed, beta-arrestin readout. shares compounds with D2 ag-1. DiscoveRx D3 beta-arrestin cells, luminescence, 90 min. Potency, µM (doses to about 76.9 µM), for inactives: at the highest dose activation, usual class: activators. 2,300 compounds, 4% hits. AID 720506;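 also: potency is read from the fitted curve at half-maximal effect; 100% = dopamine control response; nearly all actives have a fitted effect of over 70% in size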
Target sequence (P35462 whole entry, looked up): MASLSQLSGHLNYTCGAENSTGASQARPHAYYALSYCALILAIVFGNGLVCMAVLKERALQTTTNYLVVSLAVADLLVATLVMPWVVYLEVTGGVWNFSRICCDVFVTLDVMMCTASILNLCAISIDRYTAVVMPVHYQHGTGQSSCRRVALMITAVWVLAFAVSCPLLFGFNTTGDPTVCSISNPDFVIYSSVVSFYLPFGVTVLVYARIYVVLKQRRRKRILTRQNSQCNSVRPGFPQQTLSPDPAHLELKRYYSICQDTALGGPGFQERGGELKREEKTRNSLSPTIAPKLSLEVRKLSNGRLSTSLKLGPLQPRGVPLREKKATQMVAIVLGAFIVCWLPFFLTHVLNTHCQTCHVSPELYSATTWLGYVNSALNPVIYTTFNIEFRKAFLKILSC
D2 ag-3: activates human D2 dopamine receptor in D3 counterscreen; DiscoveRx PathHunter D2 beta-arrestin, luminescence, 90 min; response scale: percent relative to full dopamine signal; shares compounds with D2 ag-1; 2,300 compounds, 5.9% hits; AID 720507; Potency, µM (series often up to 76.9 µM), inactives show at the highest dose activation, actives largely listed as activators; also: potency is read from the fitted curve at half-maximal effect; % of control where 0% means no effect; nearly all actives have a fitted effect of over 70% in size
* marks the source's active call; other numbers are inactive results; ? = inconclusive; / = no result shown. Unless noted, calls follow the shape of the dose curve; as a rule, active = well fitted activation curve with a large enough effect; inconclusive = small, poorly fitted or top-dose-only effect; inactive = flat fitted curve, though single readings scatter.

SMILES	D2 antag	D2 ag-1	D2 PAM-1	D2 ag-2	D2 PAM-2	D3 ag	D2 ag-3
Cc1nn(C)c(C)c1S(=O)(=O)N(CC(=O)NCCc1ccccc1)c1ccc(C(C)C)cc1	/	-0.9	0.6	/	/	/	/
CCCSc1ncc(Cl)c(C(=O)NCc2ccc(OC)cc2)n1	/	0.4	5.5	/	/	/	/
Nc1nc(CN2CCN(Cc3ccccc3)CC2)nc(Nc2ccccc2)n1	-0.7	0.3	9.1	-3.3	-21.1	/	/
O=C1C2CCCN2C(=O)N1CCCN1CCN(c2cccc(Cl)c2)CC1 (stereo not given)	31.3*	26.5	-28.5	1.9	-23.7	-13.0%	0.1%
CCC(C)(C)NC(=O)C1CCC(CNS(=O)(=O)c2ccc3c(c2)CC(C)N3C(C)=O)CC1 (stereo not given)	/	0.7	-0.7	/	/	/	/
CCOC(=O)C1CCN(C/C=C/c2ccccc2)CC1	-22.5	-0.9	-7.2	-3.2	-2.1	/	/
CC(OC(=O)Cc1c(F)cccc1Cl)C(=O)NC1CCCCC1C (stereo not given)	-9.4	0.5	-11.6	-5.2	-2.2	-4.7%	-2.4%
COc1ccc([C@H]2CC(=O)C=C(c3cc(F)ccc3F)C2)cc1OC	-8.4	0.4	17.1	2.2	6.5	4.8%	20.5%
CN(C)c1ncc(CN2CCC(CO)(CCCc3ccccc3)CC2)s1	62.2*	68.3*	-19.6	11.7	-6.5	-0.2%	?
Cc1cc(C(=O)CSc2nnc(-c3ccccc3)o2)c(C)n1CC1COc2ccccc2O1 (stereo not given)	-16.8	0.5	14.6	1.4	9.2	/	/
Cc1cccc(NC(=O)c2nc[nH]c2C(=O)N(C)Cc2ccccc2)c1	28.6	-0.6	-20.6	-8.5	-18.8	0.1%	-4.1%
COc1cccc(-n2cc(CN(C)Cc3nc(Cc4ccccc4)no3)cn2)c1	4.7	10.5	7.0	-1.8	-3.9	/	/
Cn1c(=NC(=O)COc2ccccc2)sc2cc(F)cc(F)c21	-4.7	0.6	2.1	-6.4	-6.9	/	/
CCOC(=O)Cc1csc(NC(=O)CN2CCOCC2)n1	9.2	-0.2	2.9	0.7	-4.1	-5.7%	0.1%
CCCS(=O)(=O)N1CC(=O)N(c2ccc(C)c(Cl)c2)C(C)(C(=O)NC2CCCCCC2)C1 (stereo not given)	/	-1.3	-1.4	/	/	/	/
Nc1c(Cl)cc(-c2[nH]c3cc(C(=O)NCCO)ccc3c(=O)c2O)cc1Cl	9.4	-0.4	2.6	3.3	3.0	25.4%	2.3%
CC(CCc1ccc(O)cc1)N1CCC(Oc2ccc(C(=O)N3CCCC3)cc2)CC1 (stereo not given)	39.1*	59.8*	-20.7	12.8	-12.3	?	18.1%
CCOC(=O)c1c(C)[nH]c(C)c1S(=O)(=O)N(C)CC(=O)Nc1ccc(OC)cc1	/	/	0.1	/	/	/	/
CC1CCN(c2ccc(C(=O)NCc3ccco3)cc2[N+](=O)[O-])CC1	5.9	-0.1	1.9	-1.4	-14.2	-9.9%	-10.6%
Cn1c(CCN2CCN(c3ccccn3)CC2)nc2cc(NS(=O)(=O)c3ccc(Cl)cc3)ccc21	73.9*	0.2	-5.3	13.5	-21.7	15.9%	?
CCOC(=O)c1ccc(-n2cccc2/C=C2\NC(=O)NC2=O)cc1	7.0	-0.6	-14.2	/	/	2.3%	1.9%
CC(Sc1nc2c(c(=O)[nH]1)CCCC2)C(=O)Nc1cc(C(F)(F)F)ccc1Cl (stereo not given)	/	1.0	-14.3	/	/	/	/
O=C1CN(C(=O)c2ccc(S(=O)(=O)N3CCCC3)cc2)C(c2ccc(F)cc2)c2cc(Br)ccc2N1 (stereo not given)	/	-0.1	15.4	/	/	/	/
CN(C(=O)c1ccc(NC(=O)Cc2ccc(NC(=O)C3CCN(C(=O)c4ccccc4)CC3)cc2)cc1)C1CC1	-2.5	0.6	2.4	-4.1	-13.8	-3.6%	-4.5%
COc1ccc(C(OCC(O)CNCCc2ccccc2)c2ccc(OC)cc2)cc1 (stereo not given)	8.0	51.4*	-17.4	-5.9	-17.7	-4.6%	8.7%
SMILES	D2 antag	D2 ag-1	D2 PAM-1	D2 ag-2	D2 PAM-2	D3 ag	D2 ag-3
COc1ccc(-n2c(=O)c3ccc(C(=O)NCc4ccc(C)cc4)cc3n(Cc3cccc(Cl)c3)c2=O)cc1	/	0.4	-7.4	/	/	/	/
COc1ccc(CN([C@H](C)CO)S(=O)(=O)N(Cc2ccccc2)[C@H](CO)C(C)C)cc1	4.9	-0.2	11.7	-0.6	-3.8	-4.5%	-5.6%
Cc1ccc(OCC(O)Cn2c3ccccc3c3ccccc32)cc1 (stereo not given)	-6.9	0.4	-2.5	-2.5	-12.5	/	/
Cc1ccc(CCNC(=O)CCNS(=O)(=O)c2ccc3c(c2)oc(=O)n3C)cc1	/	-0.1	-10.8	-3.1	-0.2	/	/
CCOC(=O)C1(CCOc2ccccc2)CCN(Cc2ccc(COC)o2)CC1	-3.1	-0.9	-13.9	-2.3	-15.2	/	/
O=C(C1CCCN1C(=O)c1cccs1)N1CCN(Cc2ccc3c(c2)OCO3)CC1 (stereo not given)	36.6*	63.0*	-19.8	-3.2	9.6	3.9%	16.2%
O=C(c1nc2nc(-c3cccs3)cc(C(F)(F)F)n2n1)N1CCN(Cc2ccccc2)CC1	4.7	65.2*	-10.7	-1.0	19.4	-7.2%	1.2%
CCOC(=O)C1(CCOc2ccccc2)CCN(Cc2cnc(C)s2)CC1	5.8	1.1	-20.7	3.3	-10.5	/	/
COc1ccc(OC)c(S(=O)(=O)NCc2cn3c(C)csc3n2)c1	/	/	-19.5	-3.5	-12.9	/	/
O=C(c1cccs1)N1CCC(C(=O)N2CCN(Cc3ccc4c(c3)OCO4)CC2)CC1	52.1*	67.5*	-21.7	?	7.0	16.9%	?
CC(=O)N(Cc1ccco1)C1(C(=O)NC2CCCCC2)CCCCC1	/	/	/	-2.8	-5.6	/	/
COC(=O)c1sc2nc3c(cc2c1N)C(=O)CC(C)(C)C3	15.7	-0.4	1.8	-1.8	-27.9	/	/
Cc1cc(CN2CCN(CC(=O)Nc3cc(Cl)ccc3-n3cncn3)CC2)no1	4.4	41.3*	-21.8	1.7	7.4	-6.4%	0.3%
C/C(=C\c1ccccc1)CN1CCN(c2ccccc2)CC1	-5.8	-0.4	-5.6	?	1.4	/	/
CC(=NCCc1c(C)[nH]c2ccc(C)cc12)C1=C(O)CC(c2ccccc2)CC1=O (stereo not given)	4.1	5.2	-9.9	-12.2	-15.1	/	/
Cc1cc(N/N=C/c2ccccc2O)nc(-c2ccccc2O)n1	3.9	-0.8	2.0	-2.0	-19.1	/	/
O=C(Nc1ccc2nc(SCC(=O)N3CCCC3)sc2c1)c1ccc(Br)cc1	/	-1.8	2.6	/	/	/	/
COc1ccc(S(=O)(=O)N2CCC(N3CCN(c4ccccc4)CC3)CC2)cc1	61.4*	73.5*	-12.5	/	/	19.5%	?
